Test results taken from PubChem BioAssay AID488789 (Broad Institute, 2010).
Potency and affinity values are given separately. Results filed as inconclusive are left out. Calls of active or inactive are those of the source.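 Rule for the calls: active = samples whose fitted half-maximal inhibition concentration is no more than ten times the top valid dose tested; inconclusive = flat response between -70 and -30, or invalid curve fit; inactive = flat within 30 of zero, potency above limit, or signal rising.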

The compounds below were run against Trypsin (Sus scrofa) (UniProt P00761) (assay: trypsin protease activity blockade – biochemical, quenched peptide fluorescence, cherry-pick, selectivity assay for Rce1 protease inhibitor project, dose response (AID 488789;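 note: more negative means stronger trypsin inhibition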)). Conditions: porcine trypsin, quenched peptide cleavage fluorescence; series mostly up to 10 µM.
Trypsin (Sus scrofa), sequence (P00761 whole entry, looked up): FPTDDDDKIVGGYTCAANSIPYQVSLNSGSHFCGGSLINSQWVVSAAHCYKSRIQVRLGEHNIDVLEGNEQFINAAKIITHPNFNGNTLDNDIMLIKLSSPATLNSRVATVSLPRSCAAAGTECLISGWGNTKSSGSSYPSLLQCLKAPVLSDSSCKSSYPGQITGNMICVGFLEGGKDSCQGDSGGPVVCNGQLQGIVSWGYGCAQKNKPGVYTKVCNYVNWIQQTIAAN

outcome, inactive:
C/C=C(/C)C(=O)O[C@H]1[C@@H](O)c2c(ccc3ccc(=O)oc23)OC1(C)C
O=C(Nc1cccc2ccccc12)c1ccc(OC(=S)N2CCOCC2)cc1
O=C(CCCn1c(=O)[nH]c2ccc(Br)cc2c1=O)NCc1ccc(Cl)cc1
COc1ccc(NS(=O)(=O)c2ccc3oc(=O)c4[nH]c(=O)c(=O)n(C)c4c3c2)cc1
CC(C)c1ccc(/C=C2\SC(=S)N(CCC(=O)NCCCn3ccnc3)C2=O)cc1
CCCCOc1ccc(-c2cc(C(F)(F)F)c(C#N)c(SCC(=O)O)n2)cc1
CCn1cc(C(=O)N[C@H](C)c2ccccc2)c(=O)c2cc(F)c(N3CCN(C)CC3)cc21
CCOc1ccc(N(Cc2ccc(OC)cc2)C(=O)c2ccco2)cc1
CN(C(=O)COC(=O)c1cc([N+](=O)[O-])ccc1Sc1ccccc1)C1CCS(=O)(=O)C1 (configuration not stated)
NC(=O)[C@H]1CC2(CC(c3cccc(NC(=O)COc4ccc(Cl)cc4)c3)=NO2)CN1C(=O)C(c1ccccc1)c1ccccc1 (some centres not stated)
Cc1cc2cc(C#N)c(NCCNC(=S)NCCCN3CCOCC3)nc2cc1C
Cc1cccc(NC(=O)c2cc(S(=O)(=O)N3CCCCC3)c[nH]2)c1C
CCOC(=O)C1CCCN(C(=O)CCn2nnnc2CN2CCOCC2)C1 (configuration not stated)
CCc1ccc(Nc2n[n+](-c3ccccc3)c(/C=C/c3ccccc3)s2)cc1
CCCCCCCCNC(C)C(O)c1ccc(SC(C)C)cc1 (configuration not stated)
CCCCNC(=S)NNC(=O)CCn1cc(C)cn1
CC1CCN(Cc2c(C(=O)N/N=C/c3cccc(C(F)(F)F)c3)nnn2-c2nonc2N)CC1
CS(=O)(=O)Cc1ccc(C(=O)N(CCc2ccccc2)Cc2ccccc2)cc1
Cc1cc(C)c2cc(C#N)c(NCCCNC(=O)CCC(=O)O)nc2c1
CN(C)c1cc(O)c(C(=S)Nc2ccccc2)c(N(C)C)c1
Cc1ccccc1NS(=O)(=O)c1ccc(C(=O)NCC(c2ccccc2)N(C)C)cc1 (configuration not stated)
CCC(=O)Nc1cc(-c2nn(CC(=O)N3CCCCC3)c(=O)c3ccccc23)ccc1N1CCOCC1
C=C(C)C1(O)OC(=O)C=C1OC (configuration not stated)
COc1ccc(CC(=O)OCC(=O)Nc2ccc(Br)cc2)cc1
COc1cccc(-c2csc(N3CCN(C(=O)NC45CC6CC(CC(C6)C4)C5)CC3)n2)c1
CCOc1cccc(-c2c(C(=O)N/N=C/c3c(F)cccc3Cl)nnn2-c2nonc2N)c1
CC(C)CNC(=O)Nc1ccc(F)c(Cl)c1
Cc1cccc(N2C(=O)c3cccc4c(N5CCCCC5)c([N+](=O)[O-])cc(c34)C2=O)c1C
NC(=O)CSC1=Nc2ccccc2C2=NC(c3ccccc3)C(=O)N12 (configuration not stated)
CCN1CCN(c2ccc(NC(=O)c3cccc(OCc4ccccc4)c3)cc2)CC1
CCCCOc1ccc(Cc2c(COCC)[nH]c(=S)[nH]c2=O)cc1
O=C(Nc1cccc2ncccc12)c1cccnc1
O=C(COC(=O)c1ccc(S(=O)(=O)N2CCCC2)cc1)NCc1ccccc1
CN1C(=O)/C(=C/c2cccc(Cl)c2)Sc2ccc(C(=O)N3CCOCC3)cc21
COc1ccc(-c2cc(C(F)(F)F)nc(SCC(=O)N(C)Cc3cn(C)nc3C)n2)cc1OC
COc1ccccc1-c1nnc2sc(-c3ccc(N(C)C)cc3)nn12
CN(C)CC(C)(C)CNC(=S)NCc1ccc2c(c1)OCO2
